Data taken from PubChem BioAssay (Tox21).
Values joined by “and” are separate entries in the source; they are usually repeats but may differ in a detail not shown here. Identical values can stand only once. Results filed as inconclusive are left out. More than one record can exist for a structure, and the calls need not agree. Active and inactive are the calls of the source. Unless noted, the call rests on the fitted dose curve; in most records, active means well fitted curve in the direction sought with a large enough effect in the repeat runs; inconclusive means weak or mixed curves; inactive means no such curve, though single readings can be large; an effect the other way counts as inactive or inconclusive.

How the values were obtained:
[1] = qHTS assay to identify small molecule agonists of the androgen receptor (AR) signaling pathway in the presence of an antagonist - cell viability counter screen (AID 1259379); further: nearly all actives have a fitted effect of over 25% in size; further: potency means the concentration at half of the fitted maximal effect
Method in brief: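 Each compound was tested at 15 concentrations on MDA-kb2 cells in the presence of 3.0uM nilutamide. Viability was measured by CellTiter-Fluor fluorescence after a 16 hr incubation at 37C in a CO2-free atmosphere.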

[2] = qHTS assay to identify small molecule agonists of the estrogen receptor beta (ER-beta) signaling pathway - cell viability counter screen (AID 1259380); further: nearly all actives have a fitted effect of over 30% in size; further: potency means the concentration at half of the fitted maximal effect
Method in brief: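 Compounds dissolved in DMSO were pin-transferred onto ER-beta-UAS-bla HEK293T cells that had settled 6 hr, and exposure ran 16 hr at 37C. Following the reporter read, CellTiter-Glo luminescence after 30 min at room temperature indicated cytotoxicity.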

[3] = biological target: Androgen receptor (Homo sapiens) (UniProt P10275); assay: qHTS assay to identify small molecule agonists of the androgen receptor (AR) signaling pathway in the presence of an antagonist (AID 1259381; calls by dose curve; further: nearly all actives have a fitted effect of over 15% in size; further: potency means the concentration at half of the fitted maximal effect)
Chain of Androgen receptor (Homo sapiens) (P10275 whole entry, looked up): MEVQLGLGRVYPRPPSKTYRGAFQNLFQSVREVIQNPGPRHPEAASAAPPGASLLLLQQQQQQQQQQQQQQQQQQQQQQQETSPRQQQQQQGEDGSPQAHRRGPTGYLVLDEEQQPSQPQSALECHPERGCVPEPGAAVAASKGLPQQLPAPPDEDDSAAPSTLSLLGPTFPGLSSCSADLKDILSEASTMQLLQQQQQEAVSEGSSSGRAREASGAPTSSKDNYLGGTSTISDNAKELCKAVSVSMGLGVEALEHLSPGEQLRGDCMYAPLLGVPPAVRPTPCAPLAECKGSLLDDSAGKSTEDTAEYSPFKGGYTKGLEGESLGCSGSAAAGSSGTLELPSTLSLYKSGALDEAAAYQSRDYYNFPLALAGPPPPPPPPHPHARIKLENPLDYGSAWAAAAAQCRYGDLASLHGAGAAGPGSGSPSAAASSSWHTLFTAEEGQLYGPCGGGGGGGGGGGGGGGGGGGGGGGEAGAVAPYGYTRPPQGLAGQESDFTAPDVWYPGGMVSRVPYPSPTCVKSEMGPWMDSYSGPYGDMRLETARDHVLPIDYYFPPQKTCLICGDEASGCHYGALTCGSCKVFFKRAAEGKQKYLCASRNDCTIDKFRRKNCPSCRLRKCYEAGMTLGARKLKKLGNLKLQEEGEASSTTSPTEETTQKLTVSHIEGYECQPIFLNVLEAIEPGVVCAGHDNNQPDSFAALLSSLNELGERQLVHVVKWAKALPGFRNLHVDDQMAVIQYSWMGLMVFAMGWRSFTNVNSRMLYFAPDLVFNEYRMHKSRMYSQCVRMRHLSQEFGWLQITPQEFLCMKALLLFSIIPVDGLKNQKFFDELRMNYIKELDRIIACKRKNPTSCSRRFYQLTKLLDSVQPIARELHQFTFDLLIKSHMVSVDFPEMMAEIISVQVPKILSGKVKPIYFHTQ
Method in brief: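 Plated MDA-kb2 cells (3,000/well) were pre-incubated 5hr, given nilutamide (3.0uM final) or buffer, then dosed with compounds in DMSO at 15 concentrations. Luciferase activity was quantified by luminescence after 16hr at 37C.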

[4] = biological target: Estrogen receptor (Homo sapiens) (UniProt P03372); assay: qHTS assay to identify small molecule agonists of the estrogen receptor alpha (ER-alpha) signaling pathway in the presence of an antagonist (AID 1259383; calls by dose curve; further: top concentration of the series differs between compounds; nearly all actives have a fitted effect of over 15% in size)
Chain of Estrogen receptor (Homo sapiens) (P03372 whole entry, looked up): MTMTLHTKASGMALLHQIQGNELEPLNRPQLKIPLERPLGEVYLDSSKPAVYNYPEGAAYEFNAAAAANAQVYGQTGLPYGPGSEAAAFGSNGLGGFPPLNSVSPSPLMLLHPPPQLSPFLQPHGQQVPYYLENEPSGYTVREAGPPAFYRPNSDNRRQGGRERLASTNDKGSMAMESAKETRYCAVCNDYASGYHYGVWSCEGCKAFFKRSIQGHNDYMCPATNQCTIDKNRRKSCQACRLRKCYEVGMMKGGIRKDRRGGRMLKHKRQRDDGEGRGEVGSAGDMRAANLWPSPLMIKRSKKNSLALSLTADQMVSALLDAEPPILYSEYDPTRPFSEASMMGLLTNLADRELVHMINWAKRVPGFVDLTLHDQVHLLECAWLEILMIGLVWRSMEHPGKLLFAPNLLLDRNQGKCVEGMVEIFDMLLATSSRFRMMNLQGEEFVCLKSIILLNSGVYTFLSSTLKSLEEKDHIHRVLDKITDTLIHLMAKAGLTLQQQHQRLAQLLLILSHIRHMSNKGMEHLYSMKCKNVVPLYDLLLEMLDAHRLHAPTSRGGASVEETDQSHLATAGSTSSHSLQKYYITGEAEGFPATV
Method in brief: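 Luminescent ERE-luciferase reporter, VM7Luc4E2 cells (endogenous ER-alpha); 10.0nM ICI-182,780 final; 15-point compound titration; 22hr at 37C; ONE-Glo, 30min RT.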

[5] = qHTS assay to identify small molecule agonists or antagonists of the thyroid stimulating hormone receptor (TSHR) signaling pathway - wild type cell line counter screen (AID 1259384; calls by dose curve)
Method in brief: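 Wild-type Hek293 cells, 800/well, 18 h at 37C, then compound with Ro20-1724 for 30 min RT. cAMP by HTRF (cAMP-d2/anti-cAMP cryptate), 1 h RT, fluorescence read. 15 concentrations, triplicates.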

[6] = biological target: Thyrotropin receptor (Homo sapiens) (UniProt P16473); assay: qHTS assay to identify small molecule antagonists of the thyroid stimulating hormone receptor (TSHR) signaling pathway (AID 1259385; calls by dose curve; further: nearly all actives have a fitted effect of over 20% in size)
Chain of Thyrotropin receptor (Homo sapiens) (P16473 whole entry, looked up): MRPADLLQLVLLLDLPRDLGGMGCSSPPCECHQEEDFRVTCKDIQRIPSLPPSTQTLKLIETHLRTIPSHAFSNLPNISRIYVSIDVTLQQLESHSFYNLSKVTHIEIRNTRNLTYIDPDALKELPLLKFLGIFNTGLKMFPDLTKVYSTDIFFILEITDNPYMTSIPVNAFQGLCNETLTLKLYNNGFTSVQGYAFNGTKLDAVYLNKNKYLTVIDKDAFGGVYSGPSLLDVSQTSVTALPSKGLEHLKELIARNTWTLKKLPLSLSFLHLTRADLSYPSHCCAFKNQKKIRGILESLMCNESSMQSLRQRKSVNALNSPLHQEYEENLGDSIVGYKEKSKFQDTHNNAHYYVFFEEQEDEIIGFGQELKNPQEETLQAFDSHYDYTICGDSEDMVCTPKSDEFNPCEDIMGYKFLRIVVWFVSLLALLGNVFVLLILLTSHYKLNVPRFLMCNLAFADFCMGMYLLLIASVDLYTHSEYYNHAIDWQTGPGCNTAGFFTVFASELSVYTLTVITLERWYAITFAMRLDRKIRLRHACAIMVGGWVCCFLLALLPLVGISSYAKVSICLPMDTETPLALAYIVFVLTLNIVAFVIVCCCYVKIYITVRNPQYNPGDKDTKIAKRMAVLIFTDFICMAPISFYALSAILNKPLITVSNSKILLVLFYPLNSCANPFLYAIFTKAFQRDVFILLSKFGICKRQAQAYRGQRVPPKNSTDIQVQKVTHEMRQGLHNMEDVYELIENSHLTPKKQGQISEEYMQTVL
Method in brief: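 TSHR-HEK293 cells (800/well) plated 18 h, then compounds with Ro20-1724 and TSH at 1.5 ng/mL final, 30 min at room temperature. cAMP quantified by HTRF (cAMP-d2/anti-cAMP-cryptate, 1 h); 15 concentrations in triplicate.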

[7] = qHTS assay to identify small molecule agonists of the estrogen receptor alpha (ER-alpha) signaling pathway in the presence of an antagonist - cell viability counter screen (AID 1259386);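 further: cells exposed to compounds for 22 h at 37 °C before the viability read; nearly all actives have a fitted effect of over 30% in size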; further: potency means the concentration at half of the fitted maximal effect
Method in brief: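 Using estrogen-depleted VM7Luc4E2 cells, the 15-concentration compound series was applied together with 10.0nM ICI-182,780 and incubated 22hr at 37C/5% CO2. Cell viability was then scored by CellTiter-Fluor.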

[8] = biological target: Progesterone receptor (Homo sapiens) (UniProt P06401); assay: qHTS assay to identify small molecule agonists of the progesterone receptor (PR) signaling pathway (AID 1346784; calls by dose curve; further: nearly all actives have a fitted effect of over 30% in size)
Chain of Progesterone receptor (Homo sapiens) (P06401 whole entry, looked up): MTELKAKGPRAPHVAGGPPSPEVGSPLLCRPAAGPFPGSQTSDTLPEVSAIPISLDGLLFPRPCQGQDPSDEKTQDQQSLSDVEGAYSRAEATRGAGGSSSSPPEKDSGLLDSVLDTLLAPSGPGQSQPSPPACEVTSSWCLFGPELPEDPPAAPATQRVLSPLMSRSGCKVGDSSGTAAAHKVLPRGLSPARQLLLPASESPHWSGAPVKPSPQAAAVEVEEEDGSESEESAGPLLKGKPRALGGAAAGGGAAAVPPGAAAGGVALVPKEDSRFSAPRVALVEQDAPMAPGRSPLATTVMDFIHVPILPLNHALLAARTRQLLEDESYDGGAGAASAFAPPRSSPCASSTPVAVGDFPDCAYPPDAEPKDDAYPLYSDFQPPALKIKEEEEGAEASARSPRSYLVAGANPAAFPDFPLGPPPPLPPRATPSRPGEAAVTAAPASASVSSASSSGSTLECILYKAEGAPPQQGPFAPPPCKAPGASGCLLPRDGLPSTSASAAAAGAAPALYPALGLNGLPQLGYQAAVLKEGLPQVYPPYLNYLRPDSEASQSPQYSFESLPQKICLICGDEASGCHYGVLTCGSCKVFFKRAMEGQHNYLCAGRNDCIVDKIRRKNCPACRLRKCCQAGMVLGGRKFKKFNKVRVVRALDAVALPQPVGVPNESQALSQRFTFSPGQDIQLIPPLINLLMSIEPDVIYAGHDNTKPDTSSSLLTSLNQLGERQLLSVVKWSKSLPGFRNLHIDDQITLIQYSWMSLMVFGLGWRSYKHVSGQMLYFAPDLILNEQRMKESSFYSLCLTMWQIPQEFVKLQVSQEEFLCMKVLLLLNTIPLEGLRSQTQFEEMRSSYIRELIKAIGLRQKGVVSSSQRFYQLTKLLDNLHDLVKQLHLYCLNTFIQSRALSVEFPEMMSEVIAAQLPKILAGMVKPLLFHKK
Method in brief: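 Beta-lactamase reporter read-out: after 16 hr compound treatment at 37C and a further 2 hr at room temperature with LiveBLAzer B/G FRET substrate, fluorescence was measured in PR-UAS-bla HEK 293T cells grown in 2% charcoal-stripped serum.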

[9] = biological target: Progesterone receptor (Homo sapiens) (UniProt P06401); assay: qHTS assay to identify small molecule antagonists of the progesterone receptor (PR) signaling pathway (AID 1346795; active means well fitted inhibition curve with a large enough effect in the signal ratio in the repeat runs, not every such curve was filed as active; the % refers to the signal ratio)
Method in brief: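 Read-out is fluorescence from the LiveBLAzer B/G FRET substrate, cleaved by a UAS-controlled beta-lactamase in PR-UAS-bla HEK293T cells after 16 hr exposure to compound plus 1 nM promegestone (final), followed by 2 hr at room temperature.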

[10] = qHTS assay to identify small molecule antagonists of the progesterone receptor (PR) signaling pathway - cell viability counter screen (AID 1346798); further: nearly all actives have a fitted effect of over 50% in size; further: potency means the concentration at half of the fitted maximal effect
Method in brief: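 HEK293T PR-UAS-bla, 2% charcoal-stripped FBS; 4 hr pre-plate; cpd + R5020, 16 h 37C; LiveBLAzer read first; then CellTiter-Glo 30 min RT, luminescence.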

[11] = qHTS assay to identify small molecule agonists of the progesterone receptor (PR) signaling pathway - cell viability counter screen (AID 1346799; calls by dose curve; further: nearly all actives have a fitted effect of over 45% in size; further: potency means the concentration at half of the fitted maximal effect)
Method in brief: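 Luminescence from CellTiter-Glo, added after the beta-lactamase FRET read in the same wells, gave cytotoxicity in PR-UAS-bla HEK293T cells treated with compounds for 16 hr at 37C.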

[12] = qHTS assay to identify small molecule antagonists of the TGF-beta/Smad signaling pathway - cell viability counter screen (AID 1346824); further: nearly all actives have a fitted effect of over 50% in size
Method in brief: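 SBE-bla HEK 293T cells, incubated overnight, then compound plus 0.25 ng/mL TGF-beta1 (stock added) for 5 hr at 37 C. Viability was read in the same wells by CellTiter-Glo luminescence after 30 min at room temperature.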

[13] = qHTS assay to identify small molecule agonists of the TGF-beta/Smad signaling pathway - cell viability counter screen (AID 1346829); further: top concentration of the series differs between compounds; nearly all actives have a fitted effect of over 45% in size
Method in brief: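 CellTiter-Glo luminescence readout; SBE-bla HEK 293T cells, overnight plating, compound 5 hr at 37 C/5% CO2, then bla substrate 2 hr RT, then CellTiter-Glo 30 min RT.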

[14] = qHTS assay to identify small molecule agonists of the TGF-beta/Smad signaling pathway (AID 1346859; active means well fitted activation curve with a large enough effect in the signal ratio in the repeat runs, not every such curve was filed as active; the % refers to the signal ratio; further: series mostly up to about 77 µM)
Method in brief: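 SBE-bla HEK 293T, 4,000 cells/well, plated o/n; cpd in DMSO, 5 hr, 37 C/5% CO2; B/G FRET substrate 2 hr RT; ex 405, em 460/530 nm.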

[15] = biological target: Thyrotropin-releasing hormone receptor (Homo sapiens) (UniProt P34981); assay: qHTS assay to identify small molecule agonists of the thyrotropin-releasing hormone receptor (TRHR) signaling pathway (AID 1346891; calls by dose curve; further: series mostly up to about 58 µM)
Chain of Thyrotropin-releasing hormone receptor (Homo sapiens) (P34981 whole entry, looked up): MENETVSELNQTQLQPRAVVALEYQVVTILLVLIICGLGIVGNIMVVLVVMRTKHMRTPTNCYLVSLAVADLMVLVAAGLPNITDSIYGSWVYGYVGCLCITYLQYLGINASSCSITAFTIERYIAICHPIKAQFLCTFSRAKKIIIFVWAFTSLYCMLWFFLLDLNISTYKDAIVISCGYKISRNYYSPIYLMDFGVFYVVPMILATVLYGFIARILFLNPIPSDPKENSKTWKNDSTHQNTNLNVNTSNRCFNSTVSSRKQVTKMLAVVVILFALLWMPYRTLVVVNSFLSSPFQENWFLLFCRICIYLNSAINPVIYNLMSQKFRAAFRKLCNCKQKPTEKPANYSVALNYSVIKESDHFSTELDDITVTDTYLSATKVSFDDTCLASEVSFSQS
Method in brief: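 Intracellular calcium rise, read as fluorescence every second for 3 min, served as the agonist signal in dye-loaded HEK293 cells expressing TRHR; each compound ran at 15 concentrations in triplicate.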

[16] = Human pregnane X receptor (PXR) small molecule agonists, qHTS cell viability counter screen (AID 1346977); further: nearly all actives have a fitted effect of over 50% in size; further: potency means the concentration at half of the fitted maximal effect
Method in brief: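 PXR-Luc HepG2, 2,000 cells/well, 5% charcoal-stripped FBS; 5hr settle; cpd 24hr, 37C/5% CO2; CellTiter-Fluor at 23hr, read 1hr later (fluorescence).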

[17] = qHTS assay to identify small molecule antagonists of the estrogen receptor beta (ER-beta) signaling pathway - cell viability counter screen (AID 1259382); further: nearly all actives have a fitted effect of over 55% in size; further: potency means the concentration at half of the fitted maximal effect
Method in brief: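 CellTiter-Glo ATP luminescence measured after the LiveBLAzer read in the same wells; ER-beta-UAS-bla HEK293T cells, 16 hr compound treatment with 1nM 17-beta-estradiol agonist at 37C, 5% CO2.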

[18] = biological target: Thyrotropin-releasing hormone receptor (Homo sapiens) (UniProt P34981); assay: qHTS assay to identify small molecule antagonists of the thyrotropin-releasing hormone receptor (TRHR) signaling pathway (AID 1346877; active means well fitted inhibition curve with a large enough effect in the repeat runs, not every such curve was filed as active; further: series mostly up to about 51 µM)
Method in brief: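 Calcium signal in dye-loaded TRHR/HEK293 cells; compounds added 5 min before TRH (1 nM final); fluorescence monitored 3 min at 1 s steps.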

Measured: Potency

CCCCCCCOC(=O)c1ccccc1C(=O)OCCCCCCC
not listed: [17] | [18]
inactive: all other assays above

ClC/C=C\CCl
not listed: [3] | [11]
inactive: all other assays above

Clc1cccnc1
not listed: [6] | [11]
inactive: all other assays above

CC1=C(/C=C/C(C)=C/C=C/C(C)=C/C(=O)Nc2ccc(O)cc2)C(C)(C)CCC1
active: [1] 49.8 µM and 23.7 µM | [2] 62.7 µM and 26.6 µM | [17] 70.3 µM | [7] 31.4 µM and 13.3 µM | [16] 49.8 µM and 26.6 µM
8.85 µM (active) and inactive: [3]
not listed: [8] | [9] | [10] | [11]
inactive: all other assays above

COc1cccc(CCc2ccccc2OCC(CN(C)C)OC(=O)CCC(=O)O)c1 (stereo not given)
active: [2] 23.7 µM | [17] 21.1 µM | [10] 13.3 µM | [11] 2.98 µM | [16] 26.6 µM
not listed: [3] | [9]
inactive: all other assays above

OCCCCl
not listed: [6] | [7] | [11] | [17]
inactive: all other assays above

O=C1NCCN1CCN1CCC(c2cn(-c3ccc(F)cc3)c3ccc(Cl)cc23)CC1
inactive: [3] | [4] | [5] | [7] | [8] | [11] | [14] | [15]
active: [1] 15 µM | [2] 13.3 µM | [16] 29.8 µM

Cc1cc(C)c(C=O)c(C)c1
not listed: [3]
inactive: all other assays above
